# Assay results reported in PubChem BioAssay (NCI).
# Where “and” joins values, the source holds several entries; their conditions need not be identical. Equal entries are not always repeated. Compounds without any hit were thinned out: in the full panel of roughly 83,000, 20% have a hit.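 Note: values are percent growth. 100 is the growth of untreated cells, values between 100 and 0 indicate rising inhibition; between -100 and 0 indicates cell death.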 Calls of active or inactive are those of the source.
# System: KM12 colon
# Assay: NCI-60 one-dose screen, 48 h (100 = growth as untreated, 0 = no growth, -100 = all killed)
# Details: 0.25 µM
# Protocol: Growth inhibition of the KM12 human tumor cell line is measured as a screen for anti-cancer activity. Cells are grown in 96 well plates and exposed to the test compound for 48 hours. Compounds are tested at a single concentration, which is 10^-5 M for most compounds. The reported endpoint is percent growth (GI% or GIPRCNT), where numbers from 0 - 100% represent growth inhibition, and numbers from -100% - 0 represent cell death. For example, a value of 40 represents 60% growth inhibition. A value of 0 means no net growth occurred over the course of the experiment. A value of -40 indicates 40% of cells at the beginning of the experiment died by the end of the experiment. A value of -100 means all cells are dead at the end of the experiment.
# NCI-60 Human Tumor Cell Lines Screen was performed using the standard one-dose NCI protocol, which is described in more detail at https://dtp.cancer.gov/discovery_development/nci-60/default.htm.
# Compounds with GIPRCNT values below 10 were considered active. Activity score was based on GIPRCNT using the following formula: […]
# Score is 0 for GIPRCNT values of 100 or above, 50 for GIPRCNT values of 0, and 100 for GIPRCNT values of -100.
row,SMILES,growth
1,CCCCCCCCCCCCCCCc1ccc(Cl)c(O)c1Cl (tested in a mixture with another compound),46% (inactive)

# Same assay, conditions: 10 µM
row,SMILES,growth
1,O=C(O)c1sccc1O,78.3% (inactive)
2,CCCCCCCCCCCCCCCc1ccc(Cl)c(O)c1Cl (tested in a mixture with another compound),96.7% (inactive)
3,CC(C)(C)c1cc(NC(=O)Cc2ccc(-c3cnc4cc(-c5cnn(CCN6CCOCC6)c5)ccc4n3)cc2)no1,8.46% (active)
4,CC#C[C@]1(O)CC[C@H]2[C@@H]3CCC4=CC(=O)CCC4=C3[C@@H](c3ccc4c(c3)OCO4)C[C@@]21C,86.3% (inactive)

# Same assay, conditions: 10 µM unless noted
row,SMILES,growth
1,CC(=O)Nc1cc(S(=O)(=O)O)cc2cc(S(=O)(=O)O)c(N=Nc3ccccc3)c(O)c12,107% (inactive) and 106% (inactive)
2,CCN(CC)C(=S)SSC(=S)N(CC)CC,88.8% (inactive) and 97.5% (inactive)
3,O=C(/C=C\c1ccnc2ccccc12)c1ccc([N+](=O)[O-])cc1,83.3% (inactive) and 33.1% (inactive)
4,CCN(CC)CCOc1ccc2c(c1)C(=O)c1cc(OCCN(CC)CC)ccc1-2,54.8% (inactive) and 40.4% (inactive)
5,CNC(=O)c1ccc(C)c(-n2c(C)cc(OCc3ccc(F)cc3F)c(Br)c2=O)c1,90% (inactive) and 92.5% (inactive)
6,Oc1ccccc1/C=N\NC(=S)N/N=C/c1ccccc1O,39% (inactive) and 28.2% (inactive)
7,O=C1c2ccccc2C(=O)c2c(NCCNCCO)ccc(NCCNCCO)c21,8.81% (active) and 41.7% (inactive) and 40.2% (inactive)
8,CCOC(=O)Nc1nc2ccccc2[nH]1,106% (inactive) and 26.2% (inactive)
9,Clc1ccc(NC(Nc2ccc(Cl)cc2)C(Cl)(Cl)Cl)cc1,48.6% (inactive) and 84.9% (inactive)
10,c1ccc2cc(C[n+]3ccn(Cc4ccc5ccccc5n4)c3)ccc2c1,-7.63% (active) and 12.6% (inactive)
11,CC1=C(/C=C/C(C)=C/C=C/C(C)=C/C(=O)O)C(C)(C)CCC1,94.7% (inactive) and 105% (inactive) and 102% (inactive)
12,Clc1ccc(SSc2ccc(Cl)cc2)cc1,107% (inactive)
13,C#CCN(C)Cc1ccccc1,109% (inactive) and 102% (inactive)
14,Nc1nc(SC/C=C/CCl)c2[nH]cnc2n1,107% (inactive) and 111% (inactive)
15,O=C(Nc1cccc(-n2ccc3c(NC(=O)c4ccccc4)nccc32)c1)c1ccc(Cl)c(C(F)(F)F)c1,-54.5% (active) and 42.7% (inactive)
16,Nc1ccccc1Nc1ccccc1,85.8% (inactive) and 79.6% (inactive)

row,SMILES,growth
1,CC(C)(C)c1ccc(O)c(CNC2CCCCC2)c1,105% (inactive) and 92.2% (inactive)
2,CC(CN=Cc1ccccc1O)N=Cc1ccccc1O (stereo not given),102% (inactive) and 113% (inactive)
3,CC(C)Oc1ccc2cc(-c3nn(CC4CCNCC4)c4ncnc(N)c34)ccc2c1,86.4% (inactive) and 22.4% (inactive)
4,OCc1ccccn1,110% (inactive)
5,Cc1ncsc1CCO,110% (inactive) and 98.1% (inactive)
6,Clc1nc(Oc2ccccc2)nc(-c2cn(-c3ccccc3)c3ccccc23)n1,89.6% (inactive)
7,CC1CCCc2sc3nc(NNC(=O)c4cnccn4)n(-c4ccccc4)c(=O)c3c21 (stereo not given),20% (inactive) and 19.2% (inactive)
8,OC(CSc1ccccc1)CN1CCN(c2cccc(Cl)c2)CC1 (stereo not given),109% (inactive) and 101% (inactive)
9,Cc1ccc(S(=O)(=O)Nc2nc3ccccc3nc2Nc2ccc3nsnc3c2)cc1,48.7% (inactive) and 44.1% (inactive)
10,NC(=S)N/N=C(\c1ccc(Br)cc1)C1CC1,101% (inactive) and 108% (inactive)
11,Cc1ccc2nc3c(nc2c1)-c1cccc2cccc-3c12,75.4% (inactive)
12,CCN(CC)CCNc1cc(-c2cccc(OC(F)(F)F)c2)nc2ccc(N3CCCC3)cc12,32.3% (inactive) and -1.83% (active) and 9.39% (active)
13,COc1cc(Nc2nc3ccccc3nc2NS(=O)(=O)c2ccc(NC(=O)c3ccc(C)c(OC)c3)cc2)cc(OC)c1,54% (inactive) and 13.9% (inactive)
14,NC(=O)C1CC2C=CC1C2 (stereo not given),112% (inactive) and 105% (inactive)
15,Nc1ccccc1SC1CC(=O)N(c2cccc3ccccc23)C1=O (stereo not given),101% (inactive)
16,O=[N+]([O-])c1ccc(/C=N\NC(=S)Nc2ccc(F)cc2)cc1,98.6% (inactive) and 81.3% (inactive)

# Same assay, conditions: 30 µM
row,SMILES,growth
1,CC(C)(C)c1cc(NC(=O)Cc2ccc(-c3cnc4cc(-c5cnn(CCN6CCOCC6)c5)ccc4n3)cc2)no1,9.72% (active)

# Same assay, conditions: 100 µM
row,SMILES,growth
1,O=C(O)c1sccc1O,2.5% (active)
2,CC#C[C@]1(O)CC[C@H]2[C@@H]3CCC4=CC(=O)CCC4=C3[C@@H](c3ccc4c(c3)OCO4)C[C@@]21C,-42.3% (active)
